# Sampled rows, rich in hits. Any-hit rate of the full collection: about 2.4%.
# AmpC inh det: blocks E. coli AmpC beta-lactamase in presence of detergent; purified AmpC, nitrocefin hydrolysis with detergent; Potency, µM (doses to about 28.7 µM), for the others: at the highest dose activity change, negative = inhibition; 71,000 tested, 0.09% active; active means well fitted curve in the direction sought with a large enough effect; inconclusive means small, poorly fitted or top-dose-only effect; further: on the % scale 0 is the no-effect control and ±100 the full control effect
# Target sequence (P00811 whole entry, looked up): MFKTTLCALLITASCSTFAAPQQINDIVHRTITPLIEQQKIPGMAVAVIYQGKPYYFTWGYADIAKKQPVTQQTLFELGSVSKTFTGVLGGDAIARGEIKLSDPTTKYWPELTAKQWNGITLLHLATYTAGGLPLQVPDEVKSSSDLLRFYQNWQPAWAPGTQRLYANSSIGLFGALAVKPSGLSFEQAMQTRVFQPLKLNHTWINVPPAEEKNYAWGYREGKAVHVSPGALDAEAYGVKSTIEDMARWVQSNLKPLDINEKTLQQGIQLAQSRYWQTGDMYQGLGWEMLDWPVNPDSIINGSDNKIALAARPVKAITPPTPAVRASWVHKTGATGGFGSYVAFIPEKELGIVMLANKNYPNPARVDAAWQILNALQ
#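 E. coli AmpC (5.3 nM) in 20 mM phosphate pH 7.0 with 0.01% Triton X-100, preincubated 15 min RT with compound; nitrocefin (2 uL of 800 uM stock) hydrolysis followed by 480 nm absorbance every 20 s over 4 min.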
# Prx2 Sm inh: blocks S. mansoni peroxiredoxin 2 enzymatic activity; S. mansoni Prx2 activity coupled to TGR/GSH (TGR is thioredoxin glutathione reductase), NADPH fluorescence loss, qHTS; Potency, µM; 65,000 tested, 0.07% active
#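 Coupled assay in which S. mansoni TGR passes NADPH reducing equivalents via glutathione to Prx2, which reduces H2O2. Compounds were preincubated 15 min at room temperature with 25 nM TGR/50 nM Prx2 mix. Kinetic NADPH fluorescence loss (ex 365/em 450 nm) was monitored.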
# AmpC inh no det: inhibitors of E. coli AmpC beta-lactamase without detergent. P00811. Potency, µM (titrated, usually from 28.7 µM), for inactives: at the highest dose activity change, negative = inhibition. AmpC nitrocefin hydrolysis, absorbance 480 nm, no detergent. 71,000 tested, 1.8% active; further: % of control where 0% means no effect
#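 Enzyme, pH 7.0 phosphate. Compound titrations were pre-incubated with AmpC for 15 min at room temperature before nitrocefin (stock 800 uM) addition; product formation was recorded at 480 nm every 20 s for 4 min.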
# LT uptake inh: anthrax lethal toxin internalization inhibition; 70,000 tested, 0.67% active; Cells, anthrax lethal toxin internalization, FRET ratio (460/530); Potency, µM (top dose mostly 40 µM), inactives show at the top dose activity change, negative = inhibition, usual class: inhibitors; further: on the % scale 0 is the no-effect control and ±100 the full control effect; nearly all actives have a fitted effect of over 50% in size
# Active calls of the source: *; ? = inconclusive; · = no result given; ! = not active in a repeat; [ ] = another dose, or the depositor's remark. Unless noted, the call rests on the fitted dose curve. Potency means the concentration at half of the fitted maximal effect.
SMILES,AmpC inh det,Prx2 Sm inh,AmpC inh no det,LT uptake inh
O=C(NC1CCCCCC1)C1CCN(S(=O)(=O)c2cccc3cccnc23)CC1,30%,>57,23%,-15%
CC(C)OC(=O)Nc1ccc(Oc2c(F)c(F)c(F)c(F)c2F)cc1,-2%,>57,16µM*[single pt active],·
COC(=O)CSc1nc2ccc(NC(=O)CSc3nnnn3Cc3ccccc3)cc2s1,0%,·,?,5µM*
Cn1cccc1C(=O)N1CCC2(CCCN(C(=O)Nc3ccccc3)C2)CC1,-1%,>57,21%,-14%
O=C(NCc1ccco1)C1CCN(c2ccc(N3CCOCC3)nn2)CC1,11%,>57,4µM*[single pt active],5%
CSc1ccc(C2C(C#N)=C(N)Oc3c2ccc(=O)c2c(C)oc(C)c32)cc1 (stereo not given),-4%,>57,10µM*,-29%
COC(=O)c1ccc2c(c1)N(C)CCS2,12%,·,4µM*[single pt active],10%
CC(C)(C)N1C(=O)[C@H]2[C@H]3[C@H](O)[C@H](O)C/C(=N/NC(=O)OCc4ccccc4)[C@@H]3CC[C@@H]2C1=O,·,·,·,4%[8 µM]
CC1=C(C(=O)OC(C)C)C(c2cccnc2)n2ncnc2N1 (stereo not given),8%,>57,4µM*[single pt active],26%
Cc1ccccc1S(=O)(=O)Cc1ccc(C(=O)N2CCN(c3cccc(C)c3C)CC2)o1,-3%,>57,85%,?
CCN1CCCC1CNC(=O)C1CCN(Cc2nc(-c3cccc(Br)c3)oc2C)CC1 (stereo not given),-4%,>57,50%,6.3µM*
Clc1ccc(-n2nnnc2SCc2c(-c3ccccc3)nc3sccn23)cc1,-2%,>57,13µM*,-10%
CCOC(=O)N1CCN(C(=O)CSc2nnc(Cn3c(=O)sc4ccccc43)n2C)CC1,12%,>57,4µM*[single pt active],-2%
CCOC(=O)N1CCN(c2c(NCC3CCN(Cc4cccc(C)c4)CC3)c(=O)c2=O)CC1,15%,>57,4µM*[single pt active],12%
CCN(CC)CC[n+]1ccc2c(C)c3[nH]c4ccccc4c3c(C)c2c1,-2%[5.75 µM],>57,-10%[5.75 µM],4µM*
CS(=O)(=O)c1sc2nc(-c3cccs3)cc(-c3ccccc3)c2c1N,-4%,>57,10µM*[single pt active],?
COCCNC(=O)[C@@]1(Cc2ccccc2)C=C[C@@H](C)N1C(=O)OC,12%,·,19%,-7%
O=C1CCn2nc(-c3ccc(Cl)cc3)cc2N1,11%,>57,4µM*[single pt active],-13%
CCC(Sc1nccn1C)C(=O)Nc1nnc(C)s1 (stereo not given),8%,>57,4µM*[single pt active],-10%
CCCC[C@@H]1C[C@H]1C(NC(=O)c1ccco1)c1ccccc1C(F)(F)F (stereo not given in full),-4%,>57,-18%,?
CC(CN1CCCCC1)OC(=O)c1ccc2c(c1)OCO2 (stereo not given),-1%,>57,-10%,-3%
CCC(C)NC(=O)c1cn(CC)c2ccc(S(=O)(=O)N(C)C)cc2c1=O (stereo not given),8%,>57,86%,5%
CCN(CCCNC(=O)Cn1ncc2c(=O)oc3ccccc3c21)c1cccc(C)c1,12%,>57,2µM*[single pt active],-16%
CC(C)NS(=O)(=O)c1ccc2c(c1)oc(=O)n2C,11%,>57,8%,4%
COc1ccc(CNC(=O)Nc2cccs2)cc1OC,-4%,>57,-7%,-21%
SMILES,AmpC inh det,Prx2 Sm inh,AmpC inh no det,LT uptake inh
CC[C@@H](C)[C@H](NC(=O)OC(C)(C)C)c1nnc(S(=O)(=O)Cc2cc(C)ccc2C)o1,?,>57,?,?
CC(=O)C1=C(C)Nc2ncnn2C1c1cccc(OCc2ccccc2)c1 (stereo not given),12%,>57,4µM*[single pt active],6%
COc1cccc(CNC(=O)Nc2cccs2)c1,-1%,>57,13µM*,?
N#CCSc1nc2scc(-c3cccs3)c2c(=O)n1CCc1ccccc1,0%,>57,7.9µM*,-27%
CCn1cc(C(=O)O)c(=O)c2cc(S(=O)(=O)N(C)C)ccc21,9%,>57,0%,-9%
COCCNC(=O)c1cc2c(=O)n(C)c3ccccc3c2n1C,15%,>57,4µM*[single pt active],-8%
O=c1cc(-c2ccc(O)cc2)oc2cc(O)cc(O)c12,6%,>57,4µM*!,-17%
O=C(O)c1ccc(S(=O)(=O)N(Cl)Cl)cc1,5%,·,-8%,-5%
COc1ccccc1S(=O)(=O)Cc1ccc(C(=O)N2CCN(c3ccccc3)CC2)o1,1%,>57,97%,4%
CCOC(=O)N1CCN(c2c(NCCCOC(C)C)c(=O)c2=O)CC1,8%,>57,4µM*[single pt active],-14%
COCCNC(=O)CSc1nc2cc(OC)c(OC)cc2c(=O)n1Cc1ccco1,-1%,>57,40%,6%
O=C(N/N=C1/C[C@@H](O)[C@@H](O)[C@@H]2[C@H]3C(=O)N(c4ccc(F)cc4F)C(=O)[C@@H]3CC[C@H]12)OCc1ccccc1,·,·,·,-10%[8 µM]
O=C(NCCC1=CCCCC1)C1CCCN(S(=O)(=O)c2cccnc2)C1 (stereo not given),12%,>57,2.5µM*[single pt active],-14%
CCCn1c(-c2ccc(F)cc2)nc2c(N3CCCN(Cc4ccccc4)CC3)nc(C)nc21,17%,·,98%,6.3µM*
CN(CCNC(=O)c1cc2c(=O)n(C)c3ccccc3c2n1C)Cc1ccccc1,6%,>57,120%,3.2µM*
Cc1ccc2nc(NC(=O)C3CCCN(S(=O)(=O)c4cnc[nH]4)C3)sc2c1 (stereo not given),3%,>57,2%,?
COc1ccc(S(=O)(=O)N2CCCC(C(=O)Nc3cccnc3)C2)cc1Cl (stereo not given),10%,>57,41%,-10%
COc1ccc(Oc2ncc3ncc(=O)n(Cc4ccc(F)cc4)c3n2)cc1,1%,>57,102%,?
CCCCN(CC)CCNC(=O)c1cc2c(C)nc3ccccc3c2o1,2%,>57,12%,13µM*
C=CCn1c(SCn2nnc3ccccc3c2=O)nc2scc(-c3cccs3)c2c1=O,-3%,>57,-9%,5%
COc1ccc(-c2csc(N(CC3CCCO3)C(=O)c3cccs3)n2)cc1 (stereo not given),2%,>57,27%,-26%
Brc1ccccc1CN1CCC(N2CCCCC2)CC1,6%,·,-20%,10µM*
N#CCCS(=O)(=O)c1nnnn1-c1ccccc1,-7%,?,0%,10µM*
Cc1cc(NC(=O)CSc2c3c(nc4ccccc24)CCC3)no1,12%,>57,4µM*[single pt active],?
CN(C)CCCN1c2ccccc2C(C)(C)c2ccccc21,-5%[5.75 µM],>57,15%[5.75 µM],-11%[8 µM]
SMILES,AmpC inh det,Prx2 Sm inh,AmpC inh no det,LT uptake inh
CC(C)[C@H](NC(=O)OC(C)(C)C)c1nnc(S(=O)(=O)Cc2c(F)cccc2Cl)o1,0.79µM*,>57,1.3µM*,·
CCc1cc2cc(C(=O)N3CCN(Cc4ccccc4)CC3)sc2s1,1%,·,76%,13µM*
C=CC1=C(C(=O)O)N2C(=O)[C@@H](NC(=O)/C(=N\OCC(=O)O)c3csc(N)n3)[C@@H]2SC1,0.2µM*,>57,0.32µM*,3%[3.58 µM]
Nc1ccc(CN2CCN(c3ccc4ccccc4n3)CC2)cc1,-5%,>57,-6%,14%
N#Cc1c(N)nc2c(c1-c1ccc3c(c1)OCO3)CCCCCC2,0%,>57,8%,-25%
C=C1Cn2c(nnc2-c2ccc(Cl)cc2)S1,12%,>57,4µM*[single pt active],1%
Cc1cc(C2(c3cc(C)c(O)cc3C)OS(=O)(=O)c3ccccc32)c(C)cc1O,9%,·,-8%,?
CC(=O)n1cc(-c2ccncc2)c2ccccc21,10%,>57,3.2µM*[single pt active],15%
